# Source: PubChem (Sanford-Burnham Center for Chemical Genomics)
# CYP2C19 activ: activators of human cytochrome P450 2C19; P33261; recombinant CYP2C19, luciferin-H EGE luminescence; stronger effect = higher value; 0 = fully inhibited enzyme, 1 = untreated enzyme; activation factor at 5 µM; 96,000 tested, under 10 active;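 active = activation factor of at least 2 at 5 µM in the primary screen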;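 also: 0 = wells with 2.5 mM tranylcypromine and 1 = vehicle-only wells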
# Target sequence (P33261 whole entry, looked up): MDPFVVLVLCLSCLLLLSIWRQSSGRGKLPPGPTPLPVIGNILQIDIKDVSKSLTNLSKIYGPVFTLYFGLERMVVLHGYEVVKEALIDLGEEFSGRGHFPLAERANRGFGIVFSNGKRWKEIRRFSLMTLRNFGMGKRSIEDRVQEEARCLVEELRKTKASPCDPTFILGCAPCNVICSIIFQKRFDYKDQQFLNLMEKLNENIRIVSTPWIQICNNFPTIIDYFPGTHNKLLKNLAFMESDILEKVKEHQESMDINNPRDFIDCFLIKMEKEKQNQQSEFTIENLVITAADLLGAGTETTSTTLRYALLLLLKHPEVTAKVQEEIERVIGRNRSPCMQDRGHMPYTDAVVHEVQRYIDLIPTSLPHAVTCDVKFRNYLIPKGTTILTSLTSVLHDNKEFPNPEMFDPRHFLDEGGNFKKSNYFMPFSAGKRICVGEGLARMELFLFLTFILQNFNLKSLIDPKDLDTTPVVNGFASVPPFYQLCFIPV
# Mac1 fbg inh: CD11b/CD18-fibrinogen binding inhibition | AID 1497 | K562 CD11b/CD18 adhesion to fibrinogen, ATPlite luminescence; Mn2+ added to activate the integrin | 93,000 tested, 0.54% active | inhibition, % at 10 µM | P05107+P11215;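 active = primary inhibition of 50% or more at 10 µM, then 40% or more on retest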
# CD11b adhes enh: enhancers of human CD11b/CD18 binding to fibrinogen. P05107+P11215. K562 CD11b/CD18 adhesion to fibrinogen, ATPlite luminescence. activation, % at 10 µM. 93,000 tested, 0.07% active;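 active = 10 µM primary screen giving 50% or more activity, confirmed by 40% or more on retest at that dose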
# CYP2C9 act: activators of human CYP2C9; P11712; recombinant CYP2C9, luciferin-H conversion, luminescence; stronger effect = higher value; factor 1 = untreated enzyme, 0 = blocked; activation factor at 5 µM; 96,000 tested, 1.4% active; AID 1024;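 active = activation factor of 2 or more for CYP2C9 at a 5 µM dose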;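 also: 0 = sulfaphenazole-blocked wells and 1 = vehicle-only wells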
# CYP2C19 inhib: inhibitors of human CYP2C19; inhibition, % at 5 µM; P33261; 96,000 tested, 21% active; CYP2C19 Supersomes, luciferin-H EGE luminescence, 30 min;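 active = CYP2C19 inhibition above a set limit at 5 µM in the primary screen, cut at about 50% in these data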;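 also: plate controls were negative control wells for no effect and 2.5 mM tranylcypromine positive control for full effect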
# CYP2C9 inhib: inhibitors of human CYP2C9; CYP2C9 Supersomes, luciferin-H conversion, luminescence; inhibition, % at 5 µM; AID 777; 96,000 tested, 20% active; P11712;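 active = blocking of liver enzyme CYP2C9 beyond about 50% at 5 µM, limit read from the data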
# Numbers without * were called inactive; . = no result shown. Hits are enriched below; roughly 28% of the tested compounds scored in any of these assays.
SMILES,CYP2C19 activ,Mac1 fbg inh,CD11b adhes enh,CYP2C9 act,CYP2C19 inhib,CYP2C9 inhib
CCCCCCCn1ccc(=N)cc1,1.3,83*,-6,0.6,-28,38
O=C(Nc1ccc(Cl)c(Cl)c1)Oc1ccc(NC(=O)c2ccco2)cc1,1.1,26,-8,1.1,-6,-13
Cc1[nH]cnc1CSCCN,1.1,15,-2,0.3,-6,74*
Cn1c(=O)c2ncn(CC(=O)Nc3cccc(-c4nc5ccccc5s4)c3)c2n(C)c1=O,0.8,30,2,0.5,22,50*
Cc1cc(C)nc(N2CCCC(C(=O)NC(C)CCc3ccco3)C2)n1 (stereo not drawn),0.3,-4,-5,0.4,74*,59*
Cc1nc(C(=O)N(C)C)nn1-c1cc(Cl)cc(Cl)c1,1,-12,-5,1,-1,-1
Nc1nncn1C(=O)CCc1ccccc1,1,2,1,1.2,4,-15
O=C(NCCc1ccncc1)C(F)(F)F,1,-18,2,1.1,-1,-6
CCOc1ccccc1N(CC(=O)Nc1ccc(C)cc1)S(C)(=O)=O,0.3,-17,0,0.6,71*,40
CCCN(CCC)c1ncnc2c1cnn2-c1ccc(OC)cc1,0.9,25,5,0.9,10,8
Cc1cccc(NC(=O)CN(C)S(=O)(=O)c2cccc3cccnc23)c1,0.5,0,1,0.5,48,54*
Cc1nc(CC(=O)N2CCN(c3cccc(C)c3C)CC2)cs1,0.2,-1,-6,1.3,84*,-30
CCCCCCCOc1ccc(OC(=O)c2cccnc2)cc1,0.3,-1,-4,0.2,66*,77*
O=C(c1n[nH]c2c1CCCC2)n1ccnc1,0.8,-21,-2,0.5,16,52*
COc1cccc(CSc2nnc(-c3ccc(F)cc3)o2)c1,0.8,-11,-2,1.2,17,-21
CCOC(=O)c1[nH]c2ccc(F)cc2c1NC(=O)CN1CCc2cc(OC)c(OC)cc2C1,0.3,5,2,0.2,68*,81*
COc1ccc(C(=O)Nc2nc3ccccc3[nH]2)cc1S(=O)(=O)N1CCCC1,0.9,-5,-2,0.9,8,14
Cc1ccc(Sc2ncccc2COC(=O)Nc2ccccc2)cc1,0.8,20,-4,0.4,21,55*
O=CNCC(=O)NCCc1ccc(Cl)cc1,1,4,-6,0.9,2,8
CSc1nc2sc3c(c2c2nnnn12)CCC3,0.4,10,3,0.9,62*,11
CO/N=C/NC(=O)c1c(OC)ccnc1Oc1ccc(F)cc1,1,10,1,1,4,-1
CSc1cccc(NS(=O)(=O)c2ccccc2)c1,0.7,10,0,0.3,30,66*
Cc1ccc(S(=O)(=O)N/N=C\c2cccnc2)cc1,0.8,.,.,0.8,15,23
O=C(NCc1ccccn1)c1cn(Cc2ccccc2)nn1,1.1,-15,-1,1.1,-7,-6
CCn1c(C(O)c2cccc(OC)c2OC)nc2ccccc21 (stereo not drawn),0.1,-26,2,0.7,87*,27
SMILES,CYP2C19 activ,Mac1 fbg inh,CD11b adhes enh,CYP2C9 act,CYP2C19 inhib,CYP2C9 inhib
CCCCN(C)CCNS(=O)(=O)c1ccc2c(c1)n(C)c(=O)c(=O)n2C,1.1,-2,16,1.1,-10,-7
O=S(=O)(c1cccc2cccnc12)n1cnc2ccccc21,0.9,-5,0,1.6,10,-64
Cc1cccc(C(C)(C)C)c1OCCn1ccnc1,0,-23,0,0.3,98*,66*
CCN(CC)S(=O)(=O)c1cc(NC(=O)Cn2cnc3ccccc3c2=O)ccc1C,0.6,21,5,0.5,42,53*
COc1ccc(Cl)cc1C(=O)CSc1nc(N)cc(N)n1,0.8,-13,2,4.1*,20,-308
COC(=O)CSc1nnc(CNC(=O)Cc2ccccc2)n1-c1ccccc1OC,1.1,-18,-2,1.1,-11,-12
COC(=O)CSc1nnc(-c2ccc(NS(=O)(=O)c3ccccc3)cc2)o1,0.5,-3,2,0.1,47,94*
COc1cc(-c2nnc(SCC(=O)OC3CCCCC3)o2)cc(OC)c1OC,0.8,-10,-5,0.9,18,14
Nc1cc(N)nc(SCC(=O)c2ccccc2)n1,1,.,.,1,1,-3
O=C1CC2(CCCCC2)Oc2ccc(O)cc21,0.4,-2,-2,0.8,60*,16
CC(C)c1ccc(NC(=O)N2CCC(c3nc4ccccc4o3)CC2)cc1,0.9,-14,-2,0.7,13,27
Cc1c(Br)cc(C(=O)N2CCCC2)c(C)c1C,0.1,-39,6,1.9,92*,-91
Cc1ccccc1CSc1nnc(C)c(=O)[nH]1,1.1,9,0,0.4,-14,63*
CCCCCn1c(C(Cc2ccccc2)NC(C)=O)nc2ccccc21 (stereo not drawn),0.3,-4,1,0.8,74*,23
CCn1c(COc2ccccc2)nnc1SCC(=O)Nc1cc(C)ccc1OC,0.5,-4,7,2.1*,46,-108
Cc1ccc(SCc2nc(N)nc(Nc3ccccc3C)n2)cc1C,.,4,3,.,.,.
Cc1cc(C)nc(N(C#N)CC(=O)c2ccccc2)n1,0.9,32,-2,2.2*,14,-115
Cc1nn(Cc2ccc(C(=O)NC(C)(C)C)o2)c(C)c1Br,0.5,74*,-7,0.7,50*,30
COc1ccc(S(=O)(=O)N2CCOCC2)cc1C(=O)Nc1cc(C)on1,1.1,-7,2,1.3,-11,-31
Cc1cccc(-c2nc(CSCC(=O)N3CCN(c4ccccn4)CC3)c(C)o2)c1,0.8,.,.,0.7,16,32
O=C(NCCCn1ccnc1)c1cc(C(=O)C2CC2)c[nH]1,0.4,-9,3,0.4,56*,61*
